# Laboratory results: PubChem BioAssay (NCI)
# This is part of a sample that, as a whole, favours compounds with a hit. Of some 79,000 tested, about 15% had one in any assay. A number with no mark means an inactive call. Active and inactive are the calls of the source. Cut-off read from the data, not from the text of the source: active = growth inhibition above about 70%; inactive = the rest.
# Legend:
# [1] = NCI Yeast Anticancer Drug Screen. Data for the rad50 strain (AID 155);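 note: 0% = growth of vehicle-only cultures of the same strain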; settings: S. cerevisiae rad50 strain growth inhibition; at 50.0 µM; hits give high values
# Method in brief: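 A DNA repair-deficient yeast mutant serves as the test organism; compound-induced growth inhibition is calculated against vehicle-treated cells.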
# [2] = NCI Yeast Anticancer Drug Screen. Data for the mec2-1 strain (AID 157); settings: S. cerevisiae mec2-1 strain, at 50.0 µM, hits give high values
# Method in brief: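 Readout is yeast growth inhibition, normalised to vehicle-treated controls, in the mec2-1 strain exposed to compound.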
# [3] = NCI Yeast Anticancer Drug Screen. Data for the sgs1 mgt1 strain (AID 161);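 note: 0% = growth of cultures given vehicle only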; settings: S. cerevisiae sgs1 mgt1 strain, at 50.0 µM, hits give high values
# Method in brief: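 Compounds are added to genetically altered yeast, and growth is compared with cultures given vehicle alone to give percent inhibition.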
# [4] = NCI Yeast Anticancer Drug Screen. Data for the cln2 rad14 strain (AID 165);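 note: 0% = growth equal to vehicle treated cultures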; settings: S. cerevisiae cln2 rad14 strain, at 50.0 µM, hits give high values
# Method in brief: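 Relative to vehicle controls, growth inhibition of compound-treated cln2 rad14 yeast was recorded.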
# [5] = NCI Yeast Anticancer Drug Screen. Data for the bub3 strain (AID 167); settings: S. cerevisiae bub3 mutant strain, at 50.0 µM, hits give high values
# Method in brief: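 Inhibition values come from growth of compound-treated mutant yeast normalised to vehicle-treated controls.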
# [6] = NCI Yeast Anticancer Drug Screen. Data for the mlh1 rad18 strain (AID 175); settings: S. cerevisiae mlh1 rad18 strain growth inhibition; at 50.0 µM; hits give high values
# Method in brief: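 Test agents were incubated with a yeast strain of defined genotype (DNA damage repair defect). Inhibition of growth was derived by comparison with vehicle-exposed cultures.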
SMILES,growth inhibition [1],growth inhibition [2],growth inhibition [3],growth inhibition [4],growth inhibition [5],growth inhibition [6]
CCCCCN(CCCCC)CC(O)c1cccc2c1cc(Br)c1ccccc12 (stereo unspecified),30.7%,1.55%,8.7%,8.45%,0.85%,14.7%
Clc1c(Cl)c(CBr)c(Cl)c(-c2c(Cl)c(Cl)c(Cl)c(CBr)c2Cl)c1Cl,2.15%,-4.1%,-2.55%,-25.7%,2.45%,-1.1%
COC(=O)N/N=C/c1cccnc1,2.05%,-6.6%,-3.05%,-72.2%,9.8%,-26.8%
N/N=C1\C(=O)N(Cc2ccccc2)C(=O)C1C(=O)NCc1ccccc1 (stereo unspecified),7.5%,13.8%,3.4%,-36.8%,19.4%,3.5%
COc1ccccc1CNCc1nc2ccccc2[nH]1,4.8%,2.6%,6.9%,13.2%,0.55%,36.6%
CCC1(CC)CC(=O)NC1=O,-4.95%,-11.6%,-40.5%,1.5%,-26%,-11.1%
O=C(C1CC=CCC1C(=O)N1CCCCC1)N1CCCCC1 (stereo unspecified),11.1%,-8.65%,-6.2%,-3.7%,9.1%,-16.9%
CC1=C(O)CC(=O)C1,-14%,-8.8%,-6.9%,0.2%,6.4%,-9.45%
O=C1NC(c2ccccc2Cl)Nc2ccccc21 (stereo unspecified),-1.1%,4.1%,5.65%,-32.1%,5.45%,-27.1%
COC(=O)c1ccccc1CC1Cc2ccc3c(c2C1)CCC3 (stereo unspecified),-0.8%,5.45%,-1.65%,-31.6%,2.55%,13.7%
Cc1cccc(C)c1NC(=O)CCC/C(CC(=O)c1ccc(F)cc1)=N\NC(=O)C(=O)NN,20.2%,2.7%,2.4%,-32.1%,-4.9%,19.8%
O=C(/C(=C/c1ccccc1)c1ccc(Cl)cc1)c1ccccc1,12.6%,13.9%,13.7%,-15.1%,5.9%,-4%
CC(=O)C1(C)SC(N(c2ccccc2)c2ccccc2)=NC1=O (stereo unspecified),-1.2%,-4.4%,-4.05%,2.4%,9.05%,-0.6%
C=CCOC(=O)C(CC=C)C(C)=O (stereo unspecified),3.3%,-21.9%,-17.1%,-5.05%,-19.8%,-11.4%
CCn1c2ccc(C=O)cc2c2cc([N+](=O)[O-])ccc21,6.25%,-2.1%,7.2%,-0.05%,-4.7%,15.1%
O=C(O)C1CCCCC1C(=O)O.[NH-]C1CCC1.[NH2-].[Pt+2] (stereo unspecified),99.2% (active),99.3% (active),99.4% (active),99.3% (active),99% (active),99.1% (active)
Cc1cc(O[Si](C)(C)C)nc(O[Si](C)(C)C)n1,1.7%,-3.7%,0.15%,-49%,-40.3%,11.9%
COc1ccc2c(c1)C(Cc1ccc(Oc3cc(CC4c5cc(OC)ccc5CC[N+]4(C)C)ccc3OC)cc1)[N+](C)(C)CC2 (stereo unspecified),-5.9%,2.75%,-7.45%,-9.55%,-6.5%,-12.2%
Cc1ccc(/C(C#N)=C/c2cccc([N+](=O)[O-])c2)cc1,-3.1%,-30.2%,-32%,24.4%,-17.4%,-4.15%
CCC(CCC(C)C1CCC2C3CC=C4CC(OC(=O)Nc5ccccc5)CCC4(C)C3CCC12C)C(C)C (stereo unspecified),-23.4%,-28.1%,-15.9%,-38.5%,-1.5%,-26.4%
c1nnc2c3c4c(sc3ncn12)CCCC4,0.4%,-5.05%,2.4%,-24.7%,-0.1%,4.55%

SMILES,growth inhibition [1],growth inhibition [2],growth inhibition [3],growth inhibition [4],growth inhibition [5],growth inhibition [6]
O[C@H]1[C@H]2c3cc4c(cc3CN3CCC(C[C@@H]1O)[C@H]23)OCO4 (stereo partly specified),3.05%,-6.5%,9.65%,20.3%,3.4%,9.3%
CCOC(=O)C(CCC(C)(C)SCc1ccccc1)(NC(C)=O)C(=O)OCC,25.8%,-1.15%,1.45%,16.7%,2.15%,5.6%
O=[N+]([O-])C(C=Nc1ccccc1)C=Nc1ccccc1 (stereo unspecified),6.35%,-23%,-2.85%,-2.25%,-13.4%,0.45%
CCCCN(C(=O)N(CC)CC)[Si](C)(C)C,-17.6%,-41.7%,-12.4%,14%,-14.7%,-25.3%
Br[C@H]1CC2CCC1C2 (stereo partly specified),23.1%,-23.9%,2.9%,6.9%,-6.1%,5.65%
Nc1ncnc2c1ncn2[C@@H]1C[C@H]1CO,-39.6%,10.8%,-23.6%,12.1%,20.6%,-23.4%
CCOC(=O)Nc1cc2c(c(N)n1)N=C(CN(C)c1ccccc1)CN2,22.9%,6.15%,59.5%,16.3%,35%,30.3%
CCOc1c(N=Nc2ccccc2C)c(C)nn1C(N)=S,18.1%,0.7%,18.3%,-24.6%,21.1%,23.1%
C(=C/c1ccc2c(c1)OCO2)/c1ccccc1,-16.1%,10.3%,12.2%,-2.85%,11%,2.9%
COc1ccccc1/C=N/NS(=O)(=O)c1ccc(NC(C)=O)cc1,0.85%,-7.05%,14.1%,-14.7%,-41.3%,-4.2%
CCC(=O)[C@H]1CC[C@H]2[C@@H]3CCC4=CC(=O)CC[C@]4(C)[C@H]3CC[C@]12C,-7.6%,26.9%,32%,6.5%,37.5%,2.45%
CCOC(=O)/C=C/c1nc(C(=O)OCC)c(C)c(=O)[nH]1,-0.55%,8.3%,22%,7%,1.25%,-24.1%
O=C1CN(/N=C/c2ccc(-c3ccc(Cl)c(Cl)c3)o2)C(=O)N1,28.9%,14.4%,29.1%,3.2%,10%,5.5%
Cc1nc2ccccn2c1N=Nc1ccc(C(=O)NN)cc1,7.3%,-15.1%,0.1%,10.8%,-10.8%,-18.4%
Cc1ccc(S(=O)(=O)/C(=C/c2ccccc2)CC(=O)c2ccccc2)cc1,9.05%,6.55%,-22.1%,-18.4%,11.1%,17%
OCC(O)C(O)C(O)c1nn(-c2ccc(Cl)cc2)c2nc3cc(Cl)c(Cl)cc3nc12 (stereo unspecified),1.85%,-28.6%,-33.9%,15.4%,4.4%,0.85%
CCOC(=O)C1=C(C(=O)c2ccc(OC)cc2)C(c2ccc(OC)c(OC)c2)C(C(=O)c2ccc(OC)cc2)=C(C(=O)OCC)N1,-44.4%,-20%,-32.2%,-24.6%,-23%,-18.8%
O=c1/c(=C2\Cc3cccc4cccc2c34)c2cccc3cccc1c32,-9.7%,-10.8%,10.1%,-1.45%,18.7%,-15.2%
COC(=O)c1ccccc1O,-3.4%,2.25%,-7.9%,-39.4%,1.25%,-19.5%
CC(C)(O)c1ccccc1[S+]1OC(C)(C)c2ccccc21 (stereo unspecified),27.9%,17.6%,30.3%,56.8%,98.3% (active),35.8%
